Paper PMC5540273 (PLoS ONE, 2017)

System: T1, PKAC-alpha
T1 construct: gene PRKACA
Details: concentration: 1 μM, replicates: in singlicate; n = 1
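Also: KINOMEscan kinase panel screen.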

| Compound | %Inh |
| --- | --- |
| COc1ccc(COc2cc(-n3cnc4ccccc43)sc2C(N)=O)cc1 [GSK1024304] | 0% |
| Cc1nnc(-c2ccc3ncc(-c4ccc(S(C)=O)cc4)n3c2)o1 (centres unmarked) | 2% |
| COc1ccc(S(=O)(=O)NC2CCN(c3cc(C)nc(Nc4cccc(C#N)c4)n3)CC2)cc1.O=C(O)C(F)(F)F [GSK1653539] | 0% |
| COc1ccc(Nc2nccc(N3CCC(NC(=O)Nc4cccc(C(C)=O)c4)C3)n2)cc1 (centres unmarked) [GSK1379731] | 2% |
| Cc1cccc(-c2nc(Nc3ccc4ncsc4c3)c3ccccc3n2)n1 [GW867588] | 11% |
| C[C@@H](Oc1cc(-n2cnc3ccc(NC(=O)NC(C)(C)C)cc32)sc1C(N)=O)c1ccccc1Cl [GSK346294] | 4% |
| c1ccc(-c2cc(-c3c[nH]nc3-c3ccccn3)ccn2)cc1 [GW576604] | 5% |
| CCc1nc(-c2cccc(C)c2)c(-c2ccnc(NCc3ccccc3)c2)s1 | 0% |
| COCCNC(=O)c1ccc(-c2cc(C(=O)NC3CC3)cc(F)c2C)cc1 [GW868318] | 9% |
| N#Cc1ccc(-c2cc(-c3c[nH]nc3-c3ccccn3)ccn2)cc1 [GW693028] | 0% |
| O=C(Nc1n[nH]c2cc(-c3cccc(F)c3)ccc12)C1CC1 [SB-735464] | 3% |
| Cl.Oc1cccc(Nc2ccnc3cc(-c4ccncc4)ccc23)c1 [GW494601] | 0% |
| Cn1cc(-c2ccc3c(c2)CCN3C(=O)Cc2ccccc2Cl)c2c(N)ncnc21 [GSK2608885] | 45% |
| CN1c2ccc(CNc3ccc(F)cc3)cc2-c2c(cnn2C)S1(=O)=O | 5% |
| O=c1cc(N2CCOCC2)nc2n(Cc3cccc(C(F)(F)F)c3)ccn12 [GSK2297543] | 0% |
| Fc1ccc(-c2nn3c(OCC(F)(F)F)cccc3c2-c2ccncc2)cc1 [GW514784] | 6% |
| COc1cc2c(cc1OC[C@@H](O)CO)ncc1c3ccc(C#N)cc3[nH]c21 | 0% |
| Nc1nc(-c2ccc3c(N)n[nH]c3c2)cc(N2CCCC2)n1 [GSK2227430] | 0% |

| Compound | %Inh |
| --- | --- |
| Cc1cccc(-c2nc(-c3ccc(S(C)(=O)=O)cc3)sc2-c2ccncc2)c1 | 0% |
| NCC(NC(=O)c1cc(-c2cn[nH]c2)c(-c2ccnc3[nH]ccc23)s1)c1ccccc1.O=C(O)C(F)(F)F.O=C(O)C(F)(F)F (centres unmarked) [GSK1325775] | 98.7% |
| O=C(Nc1cccc(-c2nn3ncccc3c2-c2ccnc(Nc3cccc(C(F)(F)F)c3)n2)c1)c1c(F)cccc1F [GSK299495] | 12% |
| O=c1cc(N2CCOCC2)nc2n(Cc3cccc4ccccc34)ccn12 [GSK2333389] | 0% |
| CSc1ccc(-c2cc3ncnc(SCC(=O)O)c3s2)cc1 | 0% |
| O=C(NCCNc1ccnc(Nc2ccc(F)cc2)n1)c1cc2ccccc2s1 [GSK1379874] | 0% |
| COc1cc2c(cc1OCCN1CCN(C)CC1)ncc1c3ccc(C#N)cc3[nH]c21 | 0% |
| Cc1nnc(-c2ccc3occ(-c4ccc(C(C)O)cc4)c3c2)o1 (centres unmarked) | 7% |
| COc1ccc(Nc2ncc(C#N)c(Nc3ccccc3C(N)=O)n2)cc1N1CCN(C)CC1.Cl [GSK1558669] | 76% |
| O=C(NCCCN1CCOCC1)c1cccc(Nc2nccc(Nc3ccc(Oc4ccccc4)cc3)n2)c1 [GW663929] | 4% |
| CC(=O)Nc1ccc(COc2ccc(Nc3ccnc4cc(-c5ccccn5)ccc34)cc2)cc1.Cl [GW440148] | 0% |
| c1ccc(-c2n[nH]cc2-c2ccnc3ccccc23)nc1 [GW271431] | 9% |
| COc1ccc(CNC(=O)NC2CCN(c3ccnc(Nc4ccc(OC)cc4)n3)C2)cc1 (centres unmarked) [GSK1379727] | 0% |
| O=C(c1ccc(-c2cc(-c3c[nH]nc3-c3ccccn3)ccn2)cc1)N1CCOCC1 [GW812171] | 0% |
| COc1cc(Nc2nccc(N3CCC(NC(=O)c4cccc(NC(C)=O)c4)C3)n2)cc(OC)c1OC (centres unmarked) [GSK1379754] | 3% |
| CC(C)(C)n1cnc2c(N)ncnc21 [SKF-97359] | 0% |
| Cc1c(Cn2c(C)nn3c(=O)cc(N4CCOC(C)C4)nc23)cccc1C(F)(F)F (centres unmarked) [GSK2344444] | 4% |
